From PubChem BioAssay (NCATS)
Results filed as inconclusive are left out. Active and inactive are the calls of the source. Unless noted, calls follow the shape of the dose curve; as a rule, active = well fitted curve in either direction with a large enough effect (not every such curve was filed as active); inconclusive = small, poorly fitted or top-dose-only effect, or another doubt; inactive = flat fitted curve, though single readings scatter.

What was measured:
[1] = target: Lysosomal acid glucosylceramidase (Homo sapiens) (UniProt P04062); assay: Glucocerebrosidase-p2 (AID 348; in the data active = potency below about 10 µM; also: potency is read from the fitted curve at half-maximal effect); conditions: purified GBA, blue fluorogenic substrate, 40 min
Chain of Lysosomal acid glucosylceramidase (Homo sapiens) (P04062 whole entry, looked up): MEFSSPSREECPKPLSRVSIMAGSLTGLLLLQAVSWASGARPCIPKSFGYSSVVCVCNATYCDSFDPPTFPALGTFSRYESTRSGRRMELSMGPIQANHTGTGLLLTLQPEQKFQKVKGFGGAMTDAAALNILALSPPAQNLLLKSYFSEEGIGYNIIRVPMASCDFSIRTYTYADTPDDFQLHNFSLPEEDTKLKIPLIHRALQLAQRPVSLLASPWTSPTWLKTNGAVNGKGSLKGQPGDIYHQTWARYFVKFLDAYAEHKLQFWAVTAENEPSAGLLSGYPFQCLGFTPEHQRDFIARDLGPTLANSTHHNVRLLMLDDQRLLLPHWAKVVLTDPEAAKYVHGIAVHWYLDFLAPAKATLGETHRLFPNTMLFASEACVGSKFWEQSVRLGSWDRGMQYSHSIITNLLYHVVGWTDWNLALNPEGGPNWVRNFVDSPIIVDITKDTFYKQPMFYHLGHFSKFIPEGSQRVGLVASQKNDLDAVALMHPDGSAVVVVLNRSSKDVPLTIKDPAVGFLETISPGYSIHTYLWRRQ
How it was run: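 Normal human glucocerebrosidase (0.2 nM) with blue fluorogenic substrate (80 uM final) in citrate/phosphate pH 5.9 with 10mM sodium taurocholate, 0.01% tween-20; 40 min RT, NaOH/glycine stop; fluorescence Ex 365/Em 440; AC50 from a titration from 0.6 nM upwards.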

[2] = AP1 Signaling Pathway (AID 357); conditions: ME-180 AP-1-bla reporter, EGF-induced, beta-lactamase ratio, 5 h; at 7.69 µM (top of the series) unless noted; also: % is scaled to controls: 0 for no effect and ±100 for the full control effect
How it was run: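 Titration-series screen for positive or negative modulators of EC50 EGF-induced signaling in ME-180 cells carrying an AP-1-driven beta-lactamase reporter. After 5 hours at 37 degrees Celsius, CCF4 460nm/530nm emission ratio gave %Activity; AC50 values derived.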

[3] = Stat Signaling Pathway (AID 446); conditions: ME-180 SIE beta-lactamase reporter, IL-6 stimulated, 5 h; at 7.69 µM (top of the series) unless noted;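 also: ME-180 cervical cancer cells given 40 pM IL-6 alongside compound; SIE-controlled beta-lactamase reporter measured as 460/530 nm FRET emission ratio; % is scaled to controls: 0 for no effect and ±100 for the full control effect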
How it was run: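 Normalization used AC90 stimulation (300 pM IL-6) and AC90 inhibition (125 nM pan-JAK inhibitor at 40 pM IL-6). The underlying signal is SIE-driven beta-lactamase in ME-180 cells after 5 h IL-6 exposure with compound.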

[4] = target: Glucocorticoid receptor (Homo sapiens) (UniProt P04150); assay: GR-GFP Redistribution (AID 450;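 active = compounds whose dose series gives a full or clear partial fitted curve of increased nuclear translocation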; also: potency is read from the fitted curve at half-maximal effect); conditions: U2OS GR-GFP nuclear translocation, laser cytometry, 2 h
Chain of Glucocorticoid receptor (Homo sapiens) (P04150 whole entry, looked up, the tested form may be a part): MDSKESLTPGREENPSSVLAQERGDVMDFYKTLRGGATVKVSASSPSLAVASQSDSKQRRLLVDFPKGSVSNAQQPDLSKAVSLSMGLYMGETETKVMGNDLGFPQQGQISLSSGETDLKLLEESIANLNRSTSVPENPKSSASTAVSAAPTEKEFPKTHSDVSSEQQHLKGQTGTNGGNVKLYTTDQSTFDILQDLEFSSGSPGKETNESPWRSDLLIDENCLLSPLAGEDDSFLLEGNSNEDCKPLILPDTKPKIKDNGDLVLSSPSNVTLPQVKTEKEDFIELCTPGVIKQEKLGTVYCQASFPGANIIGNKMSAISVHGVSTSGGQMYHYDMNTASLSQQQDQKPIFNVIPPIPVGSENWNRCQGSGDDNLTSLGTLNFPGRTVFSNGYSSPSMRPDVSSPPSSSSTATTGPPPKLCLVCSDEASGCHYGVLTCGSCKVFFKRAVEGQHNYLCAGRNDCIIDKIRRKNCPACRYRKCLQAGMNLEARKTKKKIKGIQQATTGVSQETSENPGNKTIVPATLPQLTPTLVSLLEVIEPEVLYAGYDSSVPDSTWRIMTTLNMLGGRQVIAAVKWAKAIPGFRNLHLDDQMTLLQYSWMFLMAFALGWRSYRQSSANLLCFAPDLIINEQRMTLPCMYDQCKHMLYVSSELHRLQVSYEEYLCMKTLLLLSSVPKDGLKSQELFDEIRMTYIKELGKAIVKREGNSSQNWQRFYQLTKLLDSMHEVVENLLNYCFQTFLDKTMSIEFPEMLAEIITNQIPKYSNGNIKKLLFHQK

[5] = target: Glucocorticoid receptor (Homo sapiens) (UniProt P04150); assay: GR-EFC Redistribution (AID 451; calls by dose curve; also: potency is read from the fitted curve at half-maximal effect); conditions: CHO-K1 GR-EFC translocation, beta-gal luminescence, 2 h
How it was run: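 Translocation of GR-ED fusion to nuclear EA restores b-gal, read by luminescence after 1 h room-temperature detection. Engineered CHO-K1 biosensor cells, 1,000/well, exposed 2 h at 37 C to titrations up to 46 uM final.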

[6] = target: Mitogen-activated protein kinase 10 (Mus musculus) (UniProt Q61831); assay: JNK3 AlphaScreen Assay (AID 530); conditions: JNK3 lysate, c-Jun phosphorylation; series mostly up to 57.1 µM;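 also: kinase came from lysate of stimulated human HepG2 cells; signal reports phosphorylation of biotinylated GST-cJun 1-79 at Ser73 with 10 µM ATP; % is scaled to controls: 0 for no effect and ±100 for the full control effect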
How it was run: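 Kinase buffer: 20 mM Tris-HCl pH 7.6, 10 mM MgCl2, 1 mM DTT, 0.1 mM Na3VO4, 0.01% Tween-20; ATP 10 uM. Substrate biotin-GST-cJun(1-79), enzyme from activated HepG2 lysates. Detection by Ser73 phospho-antibody AlphaScreen.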

[7] = target: 3',5'-cyclic-AMP phosphodiesterase 4B (Homo sapiens) (UniProt Q07343); assay: qHTS Assay for Inhibitors of PDE-IV (AID 607; active = well fitted activation curve with a large enough effect in the main read-out, with a control signal flat, not every such curve was filed as active; also: % of control where 0% means no effect); conditions: HEK293 ACTOne CNG channel cells, membrane potential fluorescence; series mostly up to 22.9 µM
Chain of 3',5'-cyclic-AMP phosphodiesterase 4B (Homo sapiens) (Q07343 whole entry, looked up): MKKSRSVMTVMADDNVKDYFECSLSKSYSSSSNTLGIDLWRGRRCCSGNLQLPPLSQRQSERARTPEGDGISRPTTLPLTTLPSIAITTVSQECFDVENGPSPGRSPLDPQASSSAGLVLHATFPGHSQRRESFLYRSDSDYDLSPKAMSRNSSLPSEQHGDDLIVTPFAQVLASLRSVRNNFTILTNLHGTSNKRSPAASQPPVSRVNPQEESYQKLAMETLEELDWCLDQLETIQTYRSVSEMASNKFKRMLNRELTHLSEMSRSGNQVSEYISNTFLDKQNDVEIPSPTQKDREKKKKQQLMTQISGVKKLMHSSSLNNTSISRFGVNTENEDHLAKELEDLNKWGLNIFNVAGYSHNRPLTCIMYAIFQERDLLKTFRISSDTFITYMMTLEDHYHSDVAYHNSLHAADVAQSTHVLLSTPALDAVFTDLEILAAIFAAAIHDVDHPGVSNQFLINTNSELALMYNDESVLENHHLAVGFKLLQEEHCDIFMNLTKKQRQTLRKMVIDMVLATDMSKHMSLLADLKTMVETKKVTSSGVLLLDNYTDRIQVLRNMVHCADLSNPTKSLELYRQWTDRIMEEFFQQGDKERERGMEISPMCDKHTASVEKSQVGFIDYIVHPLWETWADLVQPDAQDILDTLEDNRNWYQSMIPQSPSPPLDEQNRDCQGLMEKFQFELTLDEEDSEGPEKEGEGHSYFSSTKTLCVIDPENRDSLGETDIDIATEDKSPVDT
How it was run: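 HEK293 ACTOne cells with CNG channel (1000/well), endogenous PDE4; membrane potential dye, compounds up to 22.9 uM final. Fluorescence Ex 535/Em 590; RO 20-1724 (100 uM final) as reference.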

[8] = target: Cytochrome P450 3A4 (Homo sapiens) (UniProt P08684); assay: qHTS Assay for Activators of Cytochrome P450 3A4 (AID 885; active = well fitted curve in the direction sought with a large enough effect; an effect the other way counts as inactive or inconclusive; also: nearly all actives have a fitted effect of over 65% in size); conditions: recombinant CYP3A4, Luciferin-PPXE luminescence, 60 min; series mostly up to 57.1 µM
Chain of Cytochrome P450 3A4 (Homo sapiens) (P08684 whole entry, looked up): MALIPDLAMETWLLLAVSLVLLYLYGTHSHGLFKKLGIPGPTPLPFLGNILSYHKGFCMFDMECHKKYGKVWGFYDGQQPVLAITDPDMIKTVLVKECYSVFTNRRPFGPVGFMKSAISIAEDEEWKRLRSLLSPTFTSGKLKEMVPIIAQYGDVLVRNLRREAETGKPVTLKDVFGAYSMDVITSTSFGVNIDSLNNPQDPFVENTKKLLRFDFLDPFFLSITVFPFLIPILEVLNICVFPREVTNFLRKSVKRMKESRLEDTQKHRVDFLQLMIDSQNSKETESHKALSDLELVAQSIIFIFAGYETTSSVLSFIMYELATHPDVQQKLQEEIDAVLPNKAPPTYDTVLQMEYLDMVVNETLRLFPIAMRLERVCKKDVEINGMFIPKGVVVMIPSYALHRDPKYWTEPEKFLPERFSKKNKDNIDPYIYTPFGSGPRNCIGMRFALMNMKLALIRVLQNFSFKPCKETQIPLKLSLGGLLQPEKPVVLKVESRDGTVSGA
How it was run: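 Human CYP3A4 dealkylates Luciferin-PPXE to luciferin, which luciferase detection converts to light. Substrate was at its KM (25uM), buffer 200mM KPO4, reaction 60 min at RT.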

[9] = Counterscreen qHTS for small molecule stabilizers of the endoplasmic reticulum resident proteome: GLuc-NoTag assay (AID 1508627; active = well fitted curve in the direction sought with a large enough effect; an effect the other way counts as inactive or inconclusive;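 also: SH-SY5Y cells given compound then 100 nM thapsigargin to empty ER calcium; 0% = thapsigargin alone and -100% = DMSO vehicle control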); conditions: Gaussia luciferase NoTag secretion counterscreen, luminescence, thapsigargin 100 nM for final 4 h; series mostly up to 76.4 µM
How it was run: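 Counterscreen line: SH-SY5Y-GLuc-NoTag cells, treated with compound 19 hr before a 4 hr, 100 nM thapsigargin calcium depletion. Secreted Gaussia luciferase in the medium was measured by luminescence after coelenterazine was added (0.07x final), with cells unlysed.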

[10] = Confirmatory qHTS for small molecule stabilizers of the endoplasmic reticulum resident proteome: Secreted ER Calcium Modulated Protein (SERCaMP) assay (AID 1508628; active = well fitted curve in the direction sought with a large enough effect; an effect the other way counts as inactive or inconclusive; also: potency is read from the fitted curve at half-maximal effect; nearly all actives have a fitted effect of over 40% in size); conditions: SERCaMP secreted luciferase ER calcium/proteostasis reporter; series mostly up to 76.3 µM
How it was run: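 GLuc-SERCaMP-expressing SH-SY5Y cells, pretreated 16 h with compound, are challenged with thapsigargin to empty ER calcium stores; after 4 h, coelenterazine is added directly to the medium and luminescence is imaged.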

[11] = NFAT Signaling Pathway (AID 444); conditions: Jurkat NFAT-bla M1, carbachol, beta-lactamase ratio, 5 h; at 7.69 µM (top of the series) unless noted;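 also: carbachol stimulus at about its EC50 of 1 µM final; % is scaled to controls: 0 for no effect and ±100 for the full control effect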
How it was run: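 Read-out: CCF4 FRET ratio (460 nm/530 nm) after 1 h RT dye loading, used for %activity and AC50 from titration series. Cells: Jurkat NFAT-β-lactamase/M1 line, treated with compound plus 1 uM carbachol for 5 h, 37 °C.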

[12] = qHTS Assay for Lipid Storage Modulators (AID 1519; calls by dose curve); conditions: Drosophila S3 cells, BODIPY lipid droplet/cell ratio, laser cytometry, cells loaded with oleic acid; for activity change, negative = inhibition: at 57.5 µM (top of the series)
How it was run: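 Cells seeded at 5,000 per well were treated with compounds over a concentration series and loaded with oleic acid (400 uM, as added). Lipid droplet fluorescence (488 nm excitation, 500-530 nm channel) was read by laser-scanning cytometry and normalized to 20 uM Triacsin C.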

[13] = target: Dual specificity protein kinase CLK4 (Homo sapiens) (UniProt Q9HAZ1); assay: qHTS Assay for Inhibitors of CDC-like Kinase 4 (Kinase-Glo Assay) (AID 1770; active = well fitted curve in the direction sought with a large enough effect; an effect the other way counts as inactive or inconclusive; also: % is scaled to controls: 0 for no effect and ±100 for the full control effect; nearly all actives have a fitted effect of over 65% in size); conditions: recombinant Clk4, Kinase-Glo ATP depletion luminescence; series mostly up to 66.7 µM
Chain of Dual specificity protein kinase CLK4 (Homo sapiens) (Q9HAZ1 whole entry, looked up): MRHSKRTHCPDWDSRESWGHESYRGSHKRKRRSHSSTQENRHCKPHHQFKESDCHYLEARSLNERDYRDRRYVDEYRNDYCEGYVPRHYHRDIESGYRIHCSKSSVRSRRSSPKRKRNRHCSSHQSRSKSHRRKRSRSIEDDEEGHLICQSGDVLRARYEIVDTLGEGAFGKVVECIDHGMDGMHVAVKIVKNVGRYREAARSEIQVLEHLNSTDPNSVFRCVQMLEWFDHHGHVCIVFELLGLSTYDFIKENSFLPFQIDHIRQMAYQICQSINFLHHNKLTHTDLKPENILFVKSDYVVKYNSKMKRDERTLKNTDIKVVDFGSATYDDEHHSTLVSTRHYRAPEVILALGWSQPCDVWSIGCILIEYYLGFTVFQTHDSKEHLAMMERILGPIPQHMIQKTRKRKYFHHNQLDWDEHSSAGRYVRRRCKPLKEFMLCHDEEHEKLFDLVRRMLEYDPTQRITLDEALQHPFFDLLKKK
How it was run: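 Substrate mix (RS peptide 100 uM, ATP 1 uM) dispensed, compound pinned in, then Clk4 added to 25 nM final. Incubated 4.5 h at RT; Kinase-Glo reagent added, luminescence read after 5 min.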

[14] = target: Dual specificity protein kinase CLK4 (Homo sapiens) (UniProt Q9HAZ1); assay: qHTS Assay for Inhibitors of CDC-like Kinase 4 (ADP-FP Assay) (AID 1795; active = well fitted curve in the direction sought with a large enough effect; an effect the other way counts as inactive or inconclusive;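 also: recombinant human CLK4 phosphorylating RS repeat peptide at 1 µM ATP; % is scaled to controls: 0 for no effect and ±100 for the full control effect; nearly all actives have a fitted effect of over 60% in size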); conditions: Transcreener ADP fluorescence polarization; series mostly up to 50 µM
How it was run: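 Clk4 6.25 nM; RS peptide 100 uM; ATP 1 uM; 25 mM Tris pH 7.5, 10 mM MgCl2; 1 h reaction. ADP detected via antibody/orange tracer FP displacement; TG003 positive control.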

[15] = target: Cytochrome P450 1A2 (Homo sapiens) (UniProt P05177); assay: p450-cyp1a2 (AID 410; calls by dose curve;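 also: -100% = full effect of reference inhibitor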); conditions: recombinant CYP1A2, luciferin-ME demethylation, luminescence; series mostly up to 57 µM
Chain of Cytochrome P450 1A2 (Homo sapiens) (P05177 whole entry, looked up): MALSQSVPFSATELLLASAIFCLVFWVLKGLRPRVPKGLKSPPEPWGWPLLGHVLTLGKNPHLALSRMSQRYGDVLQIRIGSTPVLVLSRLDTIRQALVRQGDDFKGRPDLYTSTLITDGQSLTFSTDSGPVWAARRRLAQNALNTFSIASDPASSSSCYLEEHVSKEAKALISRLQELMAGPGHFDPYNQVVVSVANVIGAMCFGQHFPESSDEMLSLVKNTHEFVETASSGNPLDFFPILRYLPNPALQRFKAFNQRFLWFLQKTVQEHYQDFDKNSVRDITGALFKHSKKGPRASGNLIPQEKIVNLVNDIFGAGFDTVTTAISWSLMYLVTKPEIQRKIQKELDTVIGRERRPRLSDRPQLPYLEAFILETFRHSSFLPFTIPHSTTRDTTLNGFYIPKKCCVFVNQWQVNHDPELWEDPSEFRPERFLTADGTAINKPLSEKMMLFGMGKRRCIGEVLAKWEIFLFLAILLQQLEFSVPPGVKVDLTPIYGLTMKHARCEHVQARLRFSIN
How it was run: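 20nM CYP1A2, 100uM Luciferin-ME (=Km), 100mM KPO4; cpd 10 min RT; +NADPH regen, 60 min RT; stop/detect 20 min; luminescence. Normalized to furafylline 57 uM = full inhibition.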

[16] = Confirmation and Secondary Assay for Modulators of Hemoglobin Beta Chain Splicing at IVS2 654 locus (AID 910; active = well fitted curve in the direction sought with a large enough effect; an effect the other way counts as inactive or inconclusive;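 also: HeLa cells stably carrying EGFP split by mutant beta-globin IVS2-654 intron; per-well total GFP intensity by laser scanning cytometry after 2-day treatment; % of control where 0% means no effect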); conditions: HeLa EGFP-654 splicing reporter, GFP fluorescence, 48 h; series mostly up to 38.3 µM
How it was run: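 Readout: per-well total peak green fluorescence (488 nm ex, 500–520 nm em) from objects 5–250 µm, reflecting correct splicing of an EGFP-654 reporter. Compounds were applied for 2 days at 37 °C to overnight-plated HeLa EGFP-654 cells; controls were DMSO and 500 nM IVS2-654 PNA.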

[17] = qHTS Assay for Identification of Small Molecule Agonists for Hypoxia Response Element Signaling Pathway (AID 914; active = well fitted activation curve with a large enough effect in the signal ratio, with a control signal flat, not every such curve was filed as active; the % refers to the signal ratio; also: potency is read from the fitted curve at half-maximal effect); conditions: ME-180 HRE-bla reporter, beta-lactamase ratio, CoCl2, 17 h; activation: stronger effect = higher value
How it was run: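 ME-180 cells carrying an HRE-driven beta-lactamase reporter were treated with compounds in a titration series plus an EC50 level of CoCl2 for 17 h at 37 degrees Celsius; CCF4 readout as the 460nm/530nm ratio gave AC50 values.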

[18] = target: Ubiquitin carboxyl-terminal hydrolase 1 (Homo sapiens) (UniProt O94782); assay: Inhibitors of USP1/UAF1: Pilot qHTS (AID 504865; active = well fitted curve in the direction sought with a large enough effect; an effect the other way counts as inactive or inconclusive;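 also: rhodamine fluorescence freed from ubiquitin-rhodamine substrate followed over time; top concentration of the series differs between compounds; % is scaled to controls: 0 for no effect and ±100 for the full control effect; nearly all actives have a fitted effect of over 35% in size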); conditions: purified USP1/UAF1, Ub-rhodamine cleavage fluorescence; series mostly up to 54.9 µM
Chain of Ubiquitin carboxyl-terminal hydrolase 1 (Homo sapiens) (O94782 whole entry, looked up): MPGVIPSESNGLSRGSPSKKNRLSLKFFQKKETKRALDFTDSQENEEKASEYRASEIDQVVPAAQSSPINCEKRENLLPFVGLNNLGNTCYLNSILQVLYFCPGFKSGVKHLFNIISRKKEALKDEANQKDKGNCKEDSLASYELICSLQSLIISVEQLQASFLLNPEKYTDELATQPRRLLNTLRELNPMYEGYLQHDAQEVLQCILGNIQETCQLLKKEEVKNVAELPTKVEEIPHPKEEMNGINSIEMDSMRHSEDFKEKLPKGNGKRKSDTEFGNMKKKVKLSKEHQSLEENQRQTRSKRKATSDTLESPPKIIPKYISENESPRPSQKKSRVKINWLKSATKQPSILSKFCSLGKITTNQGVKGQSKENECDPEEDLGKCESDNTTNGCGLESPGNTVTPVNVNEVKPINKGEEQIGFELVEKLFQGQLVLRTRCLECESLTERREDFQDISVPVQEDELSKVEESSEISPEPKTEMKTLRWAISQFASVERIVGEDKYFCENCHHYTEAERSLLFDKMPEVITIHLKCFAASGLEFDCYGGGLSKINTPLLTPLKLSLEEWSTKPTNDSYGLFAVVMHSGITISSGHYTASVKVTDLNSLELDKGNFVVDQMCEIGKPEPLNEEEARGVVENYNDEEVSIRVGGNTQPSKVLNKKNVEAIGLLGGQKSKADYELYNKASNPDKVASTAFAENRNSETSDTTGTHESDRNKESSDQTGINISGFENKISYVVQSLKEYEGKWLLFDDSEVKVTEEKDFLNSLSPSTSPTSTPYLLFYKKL
How it was run: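 In 50mM HEPES pH 7.8 containing 0.5mM EDTA, 1mM TCEP, 0.1 mg/ml BSA and 0.01% Tween-20, 1nM USP1/UAF1 is exposed to compound for 15 min, then Ub-Rho (150nM final) is added and fluorescence is read over time.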

[19] = target: Dual specificity protein kinase CLK4 (Homo sapiens) (UniProt Q9HAZ1); assay: qHTS Assay for Inhibitors of CDC-like Kinase 4 (ADP-Glo Assay) (AID 1771; active = well fitted curve in the direction sought with a large enough effect; an effect the other way counts as inactive or inconclusive; also: % is scaled to controls: 0 for no effect and ±100 for the full control effect; nearly all actives have a fitted effect of over 70% in size); conditions: recombinant CLK4, ADP-Glo luminescence; series mostly up to 80 µM
How it was run: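 25 nM Clk4, 100 uM RS peptide, 1 uM ATP (final); 2 mM MgCl2, 0.5 mM EGTA, 2.5 mM DTT, 0.01% Triton X-100; 1 hr RT. ADP-Glo readout: ATP depletion 45 min, conversion/luciferase 30 min, luminescence.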

[20] = measured here: cell count channel max response
[21] = measured here: lipid channel max response

O=c1cnc2cnc(N3CCNCC3)nc2n1Cc1cccs1
inactive: Potency [1] > 11.4 µM | activity change, negative = inhibition [2] -4.82% | activity, negative = inhibition [3] 0.322% | Potency [4] > 9.22 µM | Potency [5] > 46 µM | outcome [6] | Potency [7] | Potency [8] | Potency [9]
active: Potency [10] 31.6 µM

O=c1c(CCc2ccccc2)nc2cnc(N3CCNCC3)nc2n1C1CC1
inactive: Potency [1] > 11.4 µM | activity change, negative = inhibition [2] -9.21% | activity change, negative = inhibition [11] -7.73% | activity, negative = inhibition [3] -12.8% | Potency [4] > 9.22 µM | Potency [5] > 46 µM | outcome [6] | Potency [8] | activity change, negative = inhibition [12] 2.72% | Potency [13] | Potency [14] | Potency [9]
18.1%: max response [12, 21]
16.7%: max response [12, 20]

O=c1c(-c2ccc(Cl)cc2)nc2cnc(Oc3ccccc3)nc2n1C1CC1
active: Potency [10] 35.5 µM
inactive: Potency [1] > 11.4 µM | activity change, negative = inhibition [2] -21% | activity change, negative = inhibition [11] -2.33% | activity, negative = inhibition [3] -4.95% | Potency [4] > 9.22 µM | Potency [5] > 46 µM | outcome [6] | Potency [7] | Potency [9]

O=S(=O)(c1ccccc1)N1CCC[C@@]2(CCN(c3ccncc3)C2)C1
inactive: Potency [1] > 11.4 µM | activity change, negative = inhibition [2] -6.47% | Potency [15] | activity, negative = inhibition [3] 0.894% | Potency [5] > 46 µM | outcome [6] | Potency [7] | Potency [8] | activity change, negative = inhibition [12] 0.287% | Potency [9]
4.65%: max response [12, 20]
6.49%: max response [12, 21]

COc1ccccc1-c1cncnc1NCCN1CCOCC1
4.25%: max response [12, 20]
inactive: activity, negative = inhibition [3] 1.09% | Potency [4] > 46 µM | Potency [5] > 46 µM | outcome [6] | Potency [7] | outcome [16] | activity change, negative = inhibition [12] 0.65% | Potency [18] | Potency [9]
active: Potency [17] 2.51 µM
4.66%: max response [12, 21]

FC(F)(F)c1ccccc1-c1nc(NC2CCNCC2)c2ccccc2n1
17.3%: max response [12, 21]
inactive: Potency [1] > 11.4 µM | activity change, negative = inhibition [2] 9.18% | activity change, negative = inhibition [11] 7.17% | activity, negative = inhibition [3] 1.97% | Potency [4] > 46 µM | Potency [5] > 46 µM | outcome [6] | Potency [7] | activity change, negative = inhibition [12] 1.75% | Potency [13] | Potency [19] | Potency [14] | Potency [18] | Potency [9]
19.6%: max response [12, 20]
